The panel holds about 83,000 compounds, 20% with a hit somewhere; the sample as a whole holds those more often.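 Negative percent growth values reflect cell death: -40 means 40% of the cells present at the start died, and -100 means all died.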 Calls of active or inactive are those of the source. The calls were made as follows: active = growth percent below 10; inactive = the rest.

This assay concerns MDA-MB-468 breast. The assay can be described thus: NCI-60 one-dose screen, 48 h (100 = growth as untreated, 0 = no growth, -100 = all killed). The settings on record: 10 µM unless noted.
As for `CC1(C)CC[C@]2(CO)CC[C@]3(C)C(=CC[C@@H]4[C@@]5(C)CC[C@H](NCO)C(C)(C)[C@@H]5CC[C@]43C)[C@@H]2C1`, the growth is -70.1% (active).

Turning to `Cc1ccc(/C=C2\SC(=S)N(CC(=O)NCCCN3CCOCC3)C2=O)cc1`, the growth was 94.9% (inactive). The value for `C=CCn1c(-c2ccc(-c3nc4ccc(C)cc4[nH]3)cc2)n[nH]c1=S` was 95.6% (inactive).

In the case of `COc1cc2nccc(Oc3ccc(NC(=O)Nc4cc(C)on4)c(Cl)c3)c2cc1OC`, the growth is 15% (inactive).

Turning to `O=C(Cc1ccc(F)cc1)c1ccccc1`, the growth is 127% (inactive).

Regarding `COc1cc(NCC(O)CN(CC(C)C)C2CCCC2)c2ncccc2c1` (stereo unspecified), the growth is -13.4% (active).

These data come from PubChem BioAssay (NCI).
